Source: PubChem BioAssay (NCATS)
Inconclusive results are not listed. Activity calls are given as the source filed them. Unless noted, calls come from the whole dose curve; as a rule, active = well fitted curve in the direction sought with a large enough effect; inconclusive = small, poorly fitted or top-dose-only effect, or another doubt; inactive = no such curve, though single readings can be large; an effect the other way counts as inactive or inconclusive.

Columns and labels:
[1] = target: Cytochrome P450 1A2 (Homo sapiens) (UniProt P05177); experiment: p450-cyp1a2 (AID 410; calls by dose curve; note: potency is the fitted concentration of half-maximal effect;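 for activity change, negative = inhibition: -100% = full effect of reference inhibitor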)
Procedure, shortened: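 Inhibition was calculated relative to 57 uM furafylline (full inhibition). The reaction used human CYP1A2 at 20nM with Luciferin-ME at its Km, 100uM, driven by an NADPH-regenerating system for 60 min at room temperature.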

[2] = target: Glucocorticoid receptor (Homo sapiens) (UniProt P04150); experiment: GR-GFP Redistribution (AID 450;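 active = compounds whose dose series gives a full or clear partial fitted curve of increased nuclear translocation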; note: potency is the fitted concentration of half-maximal effect); conditions: U2OS GR-GFP nuclear translocation, laser cytometry, 2 h
[3] = target: Glucocorticoid receptor (Homo sapiens) (UniProt P04150); experiment: GR-EFC Redistribution (AID 451; calls by dose curve; note: potency is the fitted concentration of half-maximal effect); conditions: CHO-K1 GR-EFC translocation, beta-gal luminescence, 2 h
Procedure, shortened: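 Translocation of GR-ED fusion to nuclear EA restores b-gal, read by luminescence after 1 h room-temperature detection. Engineered CHO-K1 biosensor cells, 1,000/well, exposed 2 h at 37 C to titrations up to 46 uM final.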

[4] = target: Mitogen-activated protein kinase 10 (Mus musculus) (UniProt Q61831); experiment: JNK3 AlphaScreen Assay (AID 530; active = well fitted curve in either direction with a large enough effect, not every such curve was filed as active;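 note: kinase came from lysate of stimulated human HepG2 cells; signal reports phosphorylation of biotinylated GST-cJun 1-79 at Ser73 with 10 µM ATP; % is set by controls: 0 for no effect and ±100 for the full control effect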)
Procedure, shortened: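 Room-temperature AlphaScreen kinase assay; pre-activated HepG2 lysate as JNK3 source, biotin-GST-cJun(1-79) substrate, 10 uM ATP, compound 15 min preincubation.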

[5] = target: Cytochrome P450 3A4 (Homo sapiens) (UniProt P08684); experiment: qHTS Assay for Activators of Cytochrome P450 3A4 (AID 885); note: nearly all actives have a fitted effect of over 65% in size
Procedure, shortened: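 Quantitative HTS format: compounds preincubated with 20nM human CYP3A4 and Luciferin-PPXE substrate at KM, reaction started by NADPH regeneration, stopped after 60 min, luciferase luminescence read 20 min later.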

[6] = qHTS Assay for Lipid Storage Modulators (AID 1519; calls by dose curve); conditions: Drosophila S3 cells, BODIPY lipid droplet/cell ratio, laser cytometry, cells loaded with oleic acid; for activity change, negative = inhibition: at 57.5 µM (top of the series)
Procedure, shortened: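 Cells seeded at 5,000 per well were treated with compounds over a concentration series and loaded with oleic acid (400 uM, as added). Lipid droplet fluorescence (488 nm excitation, 500-530 nm channel) was read by laser-scanning cytometry and normalized to 20 uM Triacsin C.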

[7] = Primary qHTS for small molecule stabilizers of the endoplasmic reticulum resident proteome: Secreted ER Calcium Modulated Protein (SERCaMP) assay (AID 1508630); note: % is set by controls: 0 for no effect and ±100 for the full control effect
Procedure, shortened: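 GLuc-SERCaMP-expressing SH-SY5Y cells, pretreated 16 h with compound, are challenged with thapsigargin to empty ER calcium stores; after 4 h, coelenterazine is added directly to the medium and luminescence is imaged.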

[8] = NFAT Signaling Pathway (AID 444; active = well fitted curve in either direction with a large enough effect, not every such curve was filed as active;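 note: carbachol stimulus at about its EC50 of 1 µM final; % is set by controls: 0 for no effect and ±100 for the full control effect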); conditions: Jurkat NFAT-bla M1, carbachol, beta-lactamase ratio, 5 h; at 7.69 µM (top of the series) unless noted
Procedure, shortened: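 Read-out: CCF4 FRET ratio (460 nm/530 nm) after 1 h RT dye loading, used for %activity and AC50 from titration series. Cells: Jurkat NFAT-β-lactamase/M1 line, treated with compound plus 1 uM carbachol for 5 h, 37 °C.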

[9] = Stat Signaling Pathway (AID 446; active = well fitted curve in either direction with a large enough effect, not every such curve was filed as active;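 note: ME-180 cervical cancer cells given 40 pM IL-6 alongside compound; SIE-controlled beta-lactamase reporter measured as 460/530 nm FRET emission ratio; % is set by controls: 0 for no effect and ±100 for the full control effect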); conditions: ME-180 SIE beta-lactamase reporter, IL-6 stimulated, 5 h; at 7.69 µM (top of the series) unless noted
Procedure, shortened: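 IL-6/STAT signaling read in ME-180 cells via an SIE beta-lactamase reporter. Stimulus was 40 pM IL-6 (its AC50) for 5 hrs, so both activation and inhibition register.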

[10] = target: 3',5'-cyclic-AMP phosphodiesterase 4B (Homo sapiens) (UniProt Q07343); experiment: qHTS Assay for Inhibitors of PDE-IV (AID 607; active = well fitted activation curve with a large enough effect in the main read-out, with a control signal flat, not every such curve was filed as active; note: % of control where 0% means no effect)
Procedure, shortened: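 Live HEK293 cells with a modified cyclic nucleotide-gated (CNG) channel report intracellular cAMP via membrane-potential dye fluorescence (ex 535/em 590 nm). Endogenous PDE-IV was targeted. Compounds were tested at up to 22.9 uM final; RO 20-1724 100 uM served as control.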

[11] = target: Cytochrome P450 3A4 (Homo sapiens) (UniProt P08684); experiment: qHTS Assay for Inhibitors and Substrates of Cytochrome P450 3A4 (AID 884); note: potency is the fitted concentration of half-maximal effect; nearly all actives have a fitted effect of over 50% in size
Procedure, shortened: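 20 nM human CYP3A4 with 25 uM Luciferin-PPXE (at KM) in 200 mM KPO4, preincubated 10 min with compound; NADPH regeneration started a 60 min RT reaction. Luciferin detected by luminescence, normalized to 57 uM ketoconazole as full inhibition.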

[12] = target: Lysosomal acid glucosylceramidase (Homo sapiens) (UniProt P04062); experiment: Glucocerebrosidase-p2 (AID 348; in the data active = potency below about 10 µM; note: potency is the fitted concentration of half-maximal effect); conditions: purified GBA, blue fluorogenic substrate, 40 min
Procedure, shortened: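 Compounds titrated from 0.6 nM upwards against 0.2 nM enzyme in pH 5.9 citric acid/KH2PO4, taurocholate, tween-20; blue fluorogenic substrate 80 uM, 40 min room temperature, stopped and read Ex 365/Em 440 for AC50.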

[13] = AP1 Signaling Pathway (AID 357; active = well fitted curve in either direction with a large enough effect, not every such curve was filed as active); conditions: ME-180 (cervical carcinoma) AP-1-bla reporter, EGF-induced, beta-lactamase ratio, 5 h; at 7.69 µM (top of the series) unless noted
Procedure, shortened: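 AP-1-bla ME-180 cells, Opti-MEM + 0.5% dialyzed FBS, plated overnight 37 °C. Cpd titration + EC50 EGF, 5 h 37 °C. CCF4 2.5 h RT; ex 405, em 460/530 ratio → %activity, AC50.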

[14] = target: Rap guanine nucleotide exchange factor 3 (Homo sapiens) (UniProt O95398); experiment: Confirmatory qHTS for antagonist of cAMP-regulated guanine nucleotide exchange factor 3 (EPAC1) (AID 1645880);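 note: plate controls were DMSO only for no effect and full effect of the ATA control for full effect; nearly all actives have a fitted effect of over 55% in size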
Procedure, shortened: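 Nucleotide exchange uses 100 nM EPAC1, 250 nM RAP1B-BODIPY-GDP and 50 uM GDP, with compounds in a concentration-titration series. After 5 min at room temperature, fluorescence (480 nm ex/540 nm em) is read every 5 min for 30 min. Data are normalized to control ATA and DMSO.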

[15] = target: Rap guanine nucleotide exchange factor 3 (Homo sapiens) (UniProt O95398); experiment: Confirmatory qHTS for agonist of cAMP-regulated guanine nucleotide exchange factor 3 (EPAC1) (AID 1645881);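 note: EPAC1 catalysed release of BODIPY-GDP from Rap1B seen as fluorescence loss; 100% = effect of cAMP agonist control; nearly all actives have a fitted effect of over 75% in size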
[16] = target: Rap guanine nucleotide exchange factor 4 (Homo sapiens) (UniProt Q8WZA2); experiment: Confirmatory qHTS for agonist of cAMP-regulated guanine nucleotide exchange factor 4 (EPAC2) (AID 1645884);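 note: nucleotide exchange releases bodipy-GDP from Rap1 and this lowers its fluorescence; % is set by controls: 0 for no effect and ±100 for the full control effect; nearly all actives have a fitted effect of over 65% in size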
[17] = target: Ubiquitin carboxyl-terminal hydrolase 1 (Homo sapiens) (UniProt O94782); experiment: Inhibitors of USP1/UAF1: Pilot qHTS (AID 504865);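 note: rhodamine fluorescence freed from ubiquitin-rhodamine substrate followed over time; top concentration of the series differs between compounds; % is set by controls: 0 for no effect and ±100 for the full control effect; nearly all actives have a fitted effect of over 35% in size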
Procedure, shortened: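 In 50mM HEPES pH 7.8 containing 0.5mM EDTA, 1mM TCEP, 0.1 mg/ml BSA and 0.01% Tween-20, 1nM USP1/UAF1 is exposed to compound for 15 min, then Ub-Rho (150nM final) is added and fluorescence is read over time.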

[18] = target: Rap guanine nucleotide exchange factor 4 (Homo sapiens) (UniProt Q8WZA2); experiment: Confirmatory qHTS for antagonist of cAMP-regulated guanine nucleotide exchange factor 4 (EPAC2) (AID 1645885); note: % is set by controls: 0 for no effect and ±100 for the full control effect; nearly all actives have a fitted effect of over 25% in size
[19] = target: Dual specificity protein kinase CLK4 (Homo sapiens) (UniProt Q9HAZ1); experiment: qHTS Assay for Inhibitors of CDC-like Kinase 4 (Kinase-Glo Assay) (AID 1770); note: nearly all actives have a fitted effect of over 65% in size; note: potency is the fitted concentration of half-maximal effect
Procedure, shortened: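 Substrate mix (RS peptide 100 uM, ATP 1 uM) dispensed, compound pinned in, then Clk4 added to 25 nM final. Incubated 4.5 h at RT; Kinase-Glo reagent added, luminescence read after 5 min.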

[20] = target: Dual specificity protein kinase CLK4 (Homo sapiens) (UniProt Q9HAZ1); experiment: qHTS Assay for Inhibitors of CDC-like Kinase 4 (ADP-FP Assay) (AID 1795);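 note: recombinant human CLK4 phosphorylating RS repeat peptide at 1 µM ATP; % is set by controls: 0 for no effect and ±100 for the full control effect; nearly all actives have a fitted effect of over 60% in size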
Procedure, shortened: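 Clk4 6.25 nM; RS peptide 100 uM; ATP 1 uM; 25 mM Tris pH 7.5, 10 mM MgCl2; 1 h reaction. ADP detected via antibody/orange tracer FP displacement; TG003 positive control.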

[21] = measured here: cell count channel max response
[22] = measured here: lipid channel max response

Cytochrome P450 3A4 (Homo sapiens), sequence (P08684 whole entry, looked up): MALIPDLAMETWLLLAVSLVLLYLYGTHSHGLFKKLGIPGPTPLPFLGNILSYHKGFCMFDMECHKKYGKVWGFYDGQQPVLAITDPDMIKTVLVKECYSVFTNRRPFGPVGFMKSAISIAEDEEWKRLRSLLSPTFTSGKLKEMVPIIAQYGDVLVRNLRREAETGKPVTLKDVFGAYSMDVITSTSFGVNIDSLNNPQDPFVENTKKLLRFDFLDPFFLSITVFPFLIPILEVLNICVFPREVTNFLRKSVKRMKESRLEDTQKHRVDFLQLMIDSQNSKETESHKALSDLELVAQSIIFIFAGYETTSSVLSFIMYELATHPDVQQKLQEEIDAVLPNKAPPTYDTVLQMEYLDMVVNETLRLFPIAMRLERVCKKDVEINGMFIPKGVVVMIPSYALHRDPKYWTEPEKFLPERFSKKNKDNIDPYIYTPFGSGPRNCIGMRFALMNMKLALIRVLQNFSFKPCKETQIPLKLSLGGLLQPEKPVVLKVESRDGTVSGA
Dual specificity protein kinase CLK4 (Homo sapiens), sequence (Q9HAZ1 whole entry, looked up): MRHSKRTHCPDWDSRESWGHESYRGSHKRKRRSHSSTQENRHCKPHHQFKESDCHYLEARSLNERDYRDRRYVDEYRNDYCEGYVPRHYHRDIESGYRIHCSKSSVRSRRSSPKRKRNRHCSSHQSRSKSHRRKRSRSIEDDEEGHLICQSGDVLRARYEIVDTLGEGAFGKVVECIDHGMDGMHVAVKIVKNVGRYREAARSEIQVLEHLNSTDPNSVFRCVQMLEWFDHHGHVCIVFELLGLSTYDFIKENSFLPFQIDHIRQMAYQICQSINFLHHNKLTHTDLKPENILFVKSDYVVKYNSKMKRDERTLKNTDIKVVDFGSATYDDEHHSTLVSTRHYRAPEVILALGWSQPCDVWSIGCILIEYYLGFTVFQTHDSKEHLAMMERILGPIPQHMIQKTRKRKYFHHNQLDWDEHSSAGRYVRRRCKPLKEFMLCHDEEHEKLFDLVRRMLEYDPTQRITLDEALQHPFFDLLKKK
Glucocorticoid receptor (Homo sapiens), sequence (P04150 whole entry, looked up, the tested form may be a part): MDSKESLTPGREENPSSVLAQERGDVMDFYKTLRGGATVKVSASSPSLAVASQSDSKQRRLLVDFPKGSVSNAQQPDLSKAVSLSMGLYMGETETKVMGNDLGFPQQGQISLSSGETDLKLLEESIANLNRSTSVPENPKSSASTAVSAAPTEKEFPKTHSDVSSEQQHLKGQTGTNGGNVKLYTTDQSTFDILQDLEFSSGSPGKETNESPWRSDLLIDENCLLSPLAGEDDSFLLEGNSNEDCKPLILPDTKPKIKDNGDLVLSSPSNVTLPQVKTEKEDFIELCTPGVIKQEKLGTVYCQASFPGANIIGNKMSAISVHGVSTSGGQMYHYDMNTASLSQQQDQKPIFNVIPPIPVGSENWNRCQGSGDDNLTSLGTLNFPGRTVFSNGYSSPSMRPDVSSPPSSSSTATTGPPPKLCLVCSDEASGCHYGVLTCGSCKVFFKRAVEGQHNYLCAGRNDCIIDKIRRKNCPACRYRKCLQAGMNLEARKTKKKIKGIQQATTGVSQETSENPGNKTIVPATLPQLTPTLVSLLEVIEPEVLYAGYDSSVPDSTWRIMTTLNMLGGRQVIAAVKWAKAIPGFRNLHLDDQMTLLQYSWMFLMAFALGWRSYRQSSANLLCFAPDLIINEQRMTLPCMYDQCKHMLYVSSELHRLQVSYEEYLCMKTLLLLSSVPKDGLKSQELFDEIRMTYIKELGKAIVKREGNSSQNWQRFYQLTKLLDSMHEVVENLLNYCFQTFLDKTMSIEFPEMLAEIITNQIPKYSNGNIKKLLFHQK
Ubiquitin carboxyl-terminal hydrolase 1 (Homo sapiens), sequence (O94782 whole entry, looked up): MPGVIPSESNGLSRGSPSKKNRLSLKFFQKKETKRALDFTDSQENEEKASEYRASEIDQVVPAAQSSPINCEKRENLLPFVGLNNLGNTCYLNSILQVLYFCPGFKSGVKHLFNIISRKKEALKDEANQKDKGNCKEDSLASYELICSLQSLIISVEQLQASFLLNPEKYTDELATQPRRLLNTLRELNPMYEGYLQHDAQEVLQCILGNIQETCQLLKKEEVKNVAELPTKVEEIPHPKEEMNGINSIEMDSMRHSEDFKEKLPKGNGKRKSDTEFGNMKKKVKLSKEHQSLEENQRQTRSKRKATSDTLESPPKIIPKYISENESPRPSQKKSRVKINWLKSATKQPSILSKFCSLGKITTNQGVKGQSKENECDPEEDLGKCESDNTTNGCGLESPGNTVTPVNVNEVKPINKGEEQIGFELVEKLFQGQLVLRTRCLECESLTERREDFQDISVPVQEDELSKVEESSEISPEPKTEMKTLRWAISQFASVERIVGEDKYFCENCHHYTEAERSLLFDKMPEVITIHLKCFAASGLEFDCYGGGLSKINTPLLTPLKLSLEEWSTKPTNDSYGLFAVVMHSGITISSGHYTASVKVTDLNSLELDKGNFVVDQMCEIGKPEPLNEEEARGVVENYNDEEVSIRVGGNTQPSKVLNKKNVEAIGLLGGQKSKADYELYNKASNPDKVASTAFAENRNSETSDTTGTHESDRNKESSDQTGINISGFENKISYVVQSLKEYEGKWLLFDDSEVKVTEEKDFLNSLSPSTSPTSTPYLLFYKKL
Cytochrome P450 1A2 (Homo sapiens), sequence (P05177 whole entry, looked up): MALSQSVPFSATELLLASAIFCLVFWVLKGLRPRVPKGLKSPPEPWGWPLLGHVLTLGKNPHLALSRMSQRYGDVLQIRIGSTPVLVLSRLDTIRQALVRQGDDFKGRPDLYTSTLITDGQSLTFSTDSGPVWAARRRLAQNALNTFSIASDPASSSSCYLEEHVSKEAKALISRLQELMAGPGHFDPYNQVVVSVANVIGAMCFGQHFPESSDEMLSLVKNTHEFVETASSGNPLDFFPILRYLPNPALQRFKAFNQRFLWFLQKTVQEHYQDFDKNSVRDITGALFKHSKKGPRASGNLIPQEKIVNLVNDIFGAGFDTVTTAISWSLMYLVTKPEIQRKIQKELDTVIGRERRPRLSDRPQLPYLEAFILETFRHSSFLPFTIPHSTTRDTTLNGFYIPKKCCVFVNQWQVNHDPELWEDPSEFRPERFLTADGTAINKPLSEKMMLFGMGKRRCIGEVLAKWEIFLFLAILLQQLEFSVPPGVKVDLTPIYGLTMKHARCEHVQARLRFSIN
3',5'-cyclic-AMP phosphodiesterase 4B (Homo sapiens), sequence (Q07343 whole entry, looked up): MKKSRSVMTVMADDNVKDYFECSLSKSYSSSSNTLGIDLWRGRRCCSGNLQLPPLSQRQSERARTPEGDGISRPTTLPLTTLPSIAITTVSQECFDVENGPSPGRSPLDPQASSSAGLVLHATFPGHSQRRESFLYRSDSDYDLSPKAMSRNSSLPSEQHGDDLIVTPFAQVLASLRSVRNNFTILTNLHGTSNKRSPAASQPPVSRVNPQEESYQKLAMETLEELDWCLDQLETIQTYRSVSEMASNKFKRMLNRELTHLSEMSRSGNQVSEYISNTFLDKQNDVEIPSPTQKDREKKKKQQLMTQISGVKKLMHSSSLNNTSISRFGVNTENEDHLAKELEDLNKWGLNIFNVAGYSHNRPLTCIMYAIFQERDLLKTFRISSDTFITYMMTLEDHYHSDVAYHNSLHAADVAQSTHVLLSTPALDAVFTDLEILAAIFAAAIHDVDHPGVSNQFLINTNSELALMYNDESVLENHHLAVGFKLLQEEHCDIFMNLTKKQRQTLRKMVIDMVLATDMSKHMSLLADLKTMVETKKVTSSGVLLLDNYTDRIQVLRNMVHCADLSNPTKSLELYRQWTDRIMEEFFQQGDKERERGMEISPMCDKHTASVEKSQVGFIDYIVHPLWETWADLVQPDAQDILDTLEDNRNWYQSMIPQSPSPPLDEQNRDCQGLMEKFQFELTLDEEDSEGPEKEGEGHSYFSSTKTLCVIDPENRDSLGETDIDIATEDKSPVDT
Rap guanine nucleotide exchange factor 4 (Homo sapiens), sequence (Q8WZA2 whole entry, looked up): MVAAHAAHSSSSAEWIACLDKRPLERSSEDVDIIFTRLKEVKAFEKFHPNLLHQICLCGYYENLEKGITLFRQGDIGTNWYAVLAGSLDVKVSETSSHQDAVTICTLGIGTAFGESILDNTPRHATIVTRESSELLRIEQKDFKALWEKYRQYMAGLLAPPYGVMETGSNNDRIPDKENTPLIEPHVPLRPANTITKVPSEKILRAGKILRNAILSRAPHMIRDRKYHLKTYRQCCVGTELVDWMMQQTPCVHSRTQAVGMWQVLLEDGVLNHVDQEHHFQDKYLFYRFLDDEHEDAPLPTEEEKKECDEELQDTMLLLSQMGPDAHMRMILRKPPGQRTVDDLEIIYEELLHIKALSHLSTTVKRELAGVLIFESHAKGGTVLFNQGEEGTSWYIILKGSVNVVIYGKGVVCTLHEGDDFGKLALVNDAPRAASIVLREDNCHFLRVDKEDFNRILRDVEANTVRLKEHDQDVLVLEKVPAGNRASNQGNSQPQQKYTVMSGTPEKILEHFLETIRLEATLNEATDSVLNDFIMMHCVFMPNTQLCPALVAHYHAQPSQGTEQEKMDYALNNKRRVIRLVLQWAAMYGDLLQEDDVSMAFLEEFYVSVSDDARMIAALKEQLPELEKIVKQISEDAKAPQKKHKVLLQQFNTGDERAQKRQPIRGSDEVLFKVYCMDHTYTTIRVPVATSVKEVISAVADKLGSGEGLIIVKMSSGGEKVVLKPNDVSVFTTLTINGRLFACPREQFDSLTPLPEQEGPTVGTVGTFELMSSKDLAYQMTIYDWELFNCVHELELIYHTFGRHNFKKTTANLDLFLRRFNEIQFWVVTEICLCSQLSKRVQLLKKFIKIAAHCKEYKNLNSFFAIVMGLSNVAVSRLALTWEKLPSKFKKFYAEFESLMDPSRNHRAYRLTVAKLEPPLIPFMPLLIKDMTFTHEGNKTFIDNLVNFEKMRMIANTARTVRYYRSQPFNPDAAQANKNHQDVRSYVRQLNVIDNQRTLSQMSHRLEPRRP

CS(=O)(=O)c1ccc(Cn2c3c(c4cc(F)cc(F)c42)CCC[C@H]3CC(=O)O)cc1
14.3%: max response [6, 22]
inactive: Potency [1] | Potency [2] > 46 µM | Potency [3] > 46 µM | Potency [4] | Potency [5] | activity change, negative = inhibition [6] -2.09% | outcome [7]
15%: max response [6, 21]

COc1ccc(Oc2ncc3nc(-c4ccc(F)cc4)c(=O)n(C)c3n2)cc1
24.3%: max response [6, 22]
active: Potency [11] 3.98 µM
18%: max response [6, 21]
inactive: activity change, negative = inhibition [8] -22.3% | activity, negative = inhibition [9] 12.3% | Potency [2] > 9.22 µM | Potency [3] > 46 µM | Potency [4] | Potency [10] | Potency [5] | activity change, negative = inhibition [6] 4.46% | outcome [7]

Cn1cccc1C(=O)N1CCC2(CC1)CN(c1cccc(-c3ccccc3)c1)C2
inactive: Potency [12] > 11.4 µM | activity change, negative = inhibition [13] -14% | activity change, negative = inhibition [8] -2.77% | activity, negative = inhibition [9] -13.7% | Potency [3] > 46 µM | Potency [10] | outcome [7] | Potency [14] | Potency [15] | Potency [16]
active: Potency [1] 25.1 µM

N[C@H](C(=O)O)c1ccc(O)c(C(=O)O)c1
22.5%: max response [6, 22]
inactive: Potency [1] | Potency [2] > 46 µM | Potency [4] | activity change, negative = inhibition [6] 1.32% | Potency [17] | outcome [7]
18.1%: max response [6, 21]

O=C(c1cccc(F)c1)N1CCC2(CCCN(c3cccc(-c4ccccc4)c3)C2)CC1
active: Potency [1] 15.8 µM
inactive: Potency [12] > 11.4 µM | activity change, negative = inhibition [13] 11.6% | activity change, negative = inhibition [8] -6.68% | activity, negative = inhibition [9] 7.29% | Potency [3] > 46 µM | Potency [4] | Potency [10] | Potency [5] | outcome [7] | Potency [14] | Potency [15] | Potency [16] | Potency [18]

COc1cccc(-c2ccc3ncnc(NCc4ccccc4OC)c3c2)c1
-13.1%: max response [6, 22]
-19.3%: max response [6, 21]
inactive: Potency [2] > 46 µM | Potency [3] > 46 µM | Potency [4] | Potency [10] | activity change, negative = inhibition [6] 5.94% | Potency [17] | outcome [7]

CS(=O)(=O)Nc1cccc(-c2ccc3ncnc(Nc4ccc(F)cc4)c3c2)c1
active: Potency [1] 0.794 µM | Potency [11] 7.94 µM
-27.4%: max response [6, 21]
inactive: activity, negative = inhibition [9] 4.21% | Potency [3] > 46 µM | Potency [4] | Potency [5] | activity change, negative = inhibition [6] 2.96% | outcome [7]
-14.7%: max response [6, 22]

Clc1cccc2c1CN(C1=NCCN1)C2
20.6%: max response [6, 22]
active: Potency [1] 0.398 µM
inactive: Potency [2] > 46 µM | Potency [3] > 46 µM | Potency [4] | Potency [10] | activity change, negative = inhibition [6] 3.4% | Potency [17] | outcome [7]
12.9%: max response [6, 21]

N#CCCn1c(=O)c(-c2cccs2)nc2cnc(N3CCOCC3)nc21
inactive: Potency [12] > 11.4 µM | activity change, negative = inhibition [13] 3.31% | activity change, negative = inhibition [8] -28.6% | activity, negative = inhibition [9] 17.9% | Potency [2] > 9.22 µM | Potency [3] > 46 µM | Potency [4] | Potency [19] | Potency [20] | outcome [7] | Potency [14] | Potency [15] | Potency [16] | Potency [18]

COc1ccc(CNc2cc(-c3ccccc3C)ncn2)c(OC)c1
inactive: Potency [12] > 11.4 µM | activity change, negative = inhibition [8] -16.6% | activity, negative = inhibition [9] -12.7% | Potency [2] > 46 µM | Potency [3] > 46 µM | Potency [4] | Potency [19] | Potency [20] | outcome [7] | Potency [14] | Potency [15] | Potency [16] | Potency [18]

COc1ccc(Oc2ncc3nc(-c4ccc(OC)cc4)c(=O)n(CCC#N)c3n2)cc1
17.2%: max response [6, 21]
21%: max response [6, 22]
inactive: activity change, negative = inhibition [8] 7.68% | activity, negative = inhibition [9] 2.86% | Potency [2] > 9.22 µM | Potency [3] > 46 µM | Potency [4] | Potency [10] | activity change, negative = inhibition [6] -1.07% | outcome [7]

COc1cccc(Nc2ncc3ncc(=O)n(Cc4cccs4)c3n2)c1
inactive: Potency [12] > 11.4 µM | Potency [3] > 46 µM | Potency [4] | Potency [17] | outcome [7] | Potency [14] | Potency [15] | Potency [16]
active: Potency [1] 1.58 µM | Potency [19] 0.708 µM

C=CC(C)(C)c1c2c(c(O)c3c(=O)c4ccc(O)c(O)c4oc13)C=CC(C)(C)O2
inactive: outcome [7] | Potency [15] | Potency [16]

O=c1c(-c2ccc(Cl)cc2)nc2cncnc2n1Cc1ccccc1Cl
inactive: Potency [12] > 11.4 µM | activity change, negative = inhibition [13] 8.01% | activity change, negative = inhibition [8] -29.5% | activity, negative = inhibition [9] 13% | Potency [2] > 9.22 µM | Potency [3] > 46 µM | Potency [4] | Potency [10] | Potency [5] | outcome [7] | Potency [15] | Potency [16] | Potency [18]
active: Potency [1] 1.26 µM
